# According to PubChem BioAssay AID1159580 (chemical genetic matrix, 2015):
# The campaign covered roughly 5,500 compounds. About 2,000 (36%) were called active. Roughly 18% stayed inconclusive and do not appear here. The list shows a part of the results. Values without a mark were called inactive. Rule as the data show it: active = normalized growth mostly below about 0.91 (no sharp cut-off); inconclusive = no clear call, values can overlap the other calls; inactive = mostly above about 0.92.
# Assay: chemical genetic growth profiling, strain panel (AID 1159580);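 also: tested at 20 µM; growth read once vehicle control cultures reached saturation at 30 °C; 1 = growth at the plate median or of vehicle wells; lower values mean less growth of the strain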
# Conditions: S. cerevisiae deletion strains, growth OD
smiles,measurement,setting,value
O=C(O)C1=CC(=C(c2ccc(O)c(C(=O)O)c2)c2ccc(O)c(C(=O)O)c2)C=CC1=O,normalized growth,"locus YAL013W, strain DEP1, stronger effect = lower value",0.976
same,normalized growth,"locus YAL021C, strain ccr4, stronger effect = lower value",0.952
same,normalized growth,"locus YAL026C, strain drs2, stronger effect = lower value",0.983
same,normalized growth,"locus YAL030W, strain snc1, stronger effect = lower value",0.986
same,normalized growth,"locus YAL040C, strain CLN3, stronger effect = lower value",1.02
same,normalized growth,"locus YBL061C, strain skt5, stronger effect = lower value",0.963
same,normalized growth,"locus YBR009C, strain hhf1, stronger effect = lower value",1
same,normalized growth,"locus YBR023C, strain chs3, stronger effect = lower value",0.976
same,normalized growth,"locus YBR171W, strain sec66, stronger effect = lower value",0.963
same,normalized growth,"locus YBR231C, strain swc5, stronger effect = lower value",0.954
same,normalized growth,"locus YBR279W, strain paf1, stronger effect = lower value",0.968
same,normalized growth,"locus YCL011C, strain gbp2, stronger effect = lower value",0.974
same,normalized growth,"locus YCL016C, strain dcc1, stronger effect = lower value",0.995
same,normalized growth,"locus YCL061C, strain MRC1 (second series), stronger effect = lower value",0.98
same,normalized growth,"locus YCL061C, strain MRC1, stronger effect = lower value",0.999
same,normalized growth,"locus YCL069W, strain vba3, stronger effect = lower value",0.972
same,normalized growth,"locus YCR088W, strain abp1, stronger effect = lower value",0.985
same,normalized growth,"locus YDL005C, strain med2, stronger effect = lower value",0.966
same,normalized growth,"locus YDL040C, strain nat1, stronger effect = lower value",0.987
same,normalized growth,"locus YDR001C, strain nth1, stronger effect = lower value",0.992
same,normalized growth,"locus YDR069C, strain doa4, stronger effect = lower value",0.917
same,normalized growth,"locus YDR137W, strain rgp1, stronger effect = lower value",1.06
same,normalized growth,"locus YDR150W, strain NUM1, stronger effect = lower value",0.97
same,normalized growth,"locus YDR159W, strain sac3, stronger effect = lower value",1.03
same,normalized growth,"locus YDR195W, strain ref2",1
same,normalized growth,"locus YDR297W, strain sur2, stronger effect = lower value",0.978
same,normalized growth,"locus YDR334W, strain swr1, stronger effect = lower value",0.957
same,normalized growth,"locus YDR335W, strain msn5, stronger effect = lower value",0.965
same,normalized growth,"locus YDR392W, strain spt3, stronger effect = lower value",0.95
same,normalized growth,"locus YEL003W, strain gim4, stronger effect = lower value",0.973
same,normalized growth,"locus YEL037C, strain rad23, stronger effect = lower value",0.966
same,normalized growth,"locus YEL061C, strain CIN8 (second series), stronger effect = lower value",0.979
same,normalized growth,"locus YER002W, strain NOP16, stronger effect = lower value",1.02
same,normalized growth,"locus YER015W, strain faa2, stronger effect = lower value",0.952
same,normalized growth,"locus YER016W, strain bim1, stronger effect = lower value",0.985
same,normalized growth,"locus YER111C, strain swi4, stronger effect = lower value",0.961
same,normalized growth,"locus YER155C, strain BEM2 (second series), stronger effect = lower value",0.953
same,normalized growth,"locus YFR010W, strain ubp6, stronger effect = lower value",0.976
same,normalized growth,"locus YGL167C, strain pmr1, stronger effect = lower value",0.97
same,normalized growth,"locus YGL173C, strain kem1, stronger effect = lower value",0.984
same,normalized growth,"locus YGL227W, strain vid30, stronger effect = lower value",0.988
same,normalized growth,"locus YGL240W, strain doc1, stronger effect = lower value",0.985
same,normalized growth,"locus YGL253W, strain hxk2, stronger effect = lower value",0.978
same,normalized growth,"locus YGR229C, strain SMI1, stronger effect = lower value",0.823 (active)
same,normalized growth,"locus YHR013C, strain ard1, stronger effect = lower value",0.952
same,normalized growth,"locus YHR027C, strain rpn1, stronger effect = lower value",0.98
same,normalized growth,"locus YHR030C, strain SLT2, stronger effect = lower value",1.01
same,normalized growth,"locus YHR079C, strain IRE1, stronger effect = lower value",1
same,normalized growth,"locus YHR142W, strain chs7, stronger effect = lower value",0.946
same,normalized growth,"locus YJL092W, strain hpr5, stronger effect = lower value",0.97
same,normalized growth,"locus YJL095W, strain BCK1 (second series), stronger effect = lower value",0.963
same,normalized growth,"locus YJL095W, strain BCK1, stronger effect = lower value",0.982
same,normalized growth,"locus YJL115W, strain asf1, stronger effect = lower value",0.999
same,normalized growth,"locus YJL129C, strain trk1, stronger effect = lower value",1.01
same,normalized growth,"locus YJL154C, strain vps35, stronger effect = lower value",0.982
same,normalized growth,"locus YJL164C, strain tpk1, stronger effect = lower value",0.969
same,normalized growth,"locus YJL166W, strain qcr8, stronger effect = lower value",0.979
same,normalized growth,"locus YJL187C, strain SWE1, stronger effect = lower value",0.969
same,normalized growth,"locus YJR066W, strain TOR1, stronger effect = lower value",0.877
same,normalized growth,"locus YJR075W, strain HOC1, stronger effect = lower value",0.974
same,normalized growth,"locus YKL160W, strain elf1, stronger effect = lower value",0.976
same,normalized growth,"locus YKR026C, strain gcn3, stronger effect = lower value",0.989
same,normalized growth,"locus YKR091W, strain srl3, stronger effect = lower value",0.981
same,normalized growth,"locus YLL001W, strain dnm1, stronger effect = lower value",0.998
same,normalized growth,"locus YLL026W, stronger effect = lower value",0.985
same,normalized growth,"locus YLL041C, strain sdh2, stronger effect = lower value",0.981
same,normalized growth,"locus YLR027C, strain aat2, stronger effect = lower value",0.981
same,normalized growth,"locus YLR113W, strain HOG1, stronger effect = lower value",1.05
same,normalized growth,"locus YLR221C, strain rsa3, stronger effect = lower value",0.983
same,normalized growth,"locus YLR258W, strain gsy2, stronger effect = lower value",0.967
same,normalized growth,"locus YLR262C, strain YPT6 (second series), stronger effect = lower value",0.973
same,normalized growth,"locus YLR320W, strain mms22, stronger effect = lower value",0.985
same,normalized growth,"locus YLR342W, strain FKS1, stronger effect = lower value",0.978
same,normalized growth,"locus YLR357W, strain rsc2, stronger effect = lower value",0.857
same,normalized growth,"locus YLR370C, strain arc18, stronger effect = lower value",0.98
same,normalized growth,"locus YLR384C, strain iki3, stronger effect = lower value",0.957
same,normalized growth,"locus YML120C, strain ndi1, stronger effect = lower value",0.978
same,normalized growth,"locus YMR058W, strain fet3, stronger effect = lower value",0.714 (active)
same,normalized growth,"locus YMR125W, strain sto1, stronger effect = lower value",0.958
same,normalized growth,"locus YMR129W, stronger effect = lower value",0.989
same,normalized growth,"locus YMR205C, strain PFK2, stronger effect = lower value",1.01
same,normalized growth,"locus YMR231W, strain pep5, stronger effect = lower value",0.946
same,normalized growth,"locus YNL071W, strain lat1, stronger effect = lower value",0.974
same,normalized growth,"locus YNL175C, strain NOP13, stronger effect = lower value",1
same,normalized growth,"locus YNL183C, strain NPR1, stronger effect = lower value",0.913
same,normalized growth,"locus YNL197C, strain WHI3, stronger effect = lower value",1
same,normalized growth,"locus YNL209W, strain ssb2, stronger effect = lower value",0.952
same,normalized growth,"locus YNL224C, strain SQS1, stronger effect = lower value",1.03
same,normalized growth,"locus YNL248C, strain rpa49, stronger effect = lower value",0.999
same,normalized growth,"locus YNL322C, strain KRE1 (second series), stronger effect = lower value",0.999
same,normalized growth,"locus YNL322C, strain KRE1, stronger effect = lower value",0.93
same,normalized growth,"locus YNR049C, strain mso1, stronger effect = lower value",0.992
same,normalized growth,"locus YOR001W, strain rrp6, stronger effect = lower value",0.959
same,normalized growth,"locus YOR070C, strain gyp1, stronger effect = lower value",0.995
same,normalized growth,"locus YOR080W, strain dia2, stronger effect = lower value",0.988
same,normalized growth,"locus YOR083W, strain WHI5 (second series), stronger effect = lower value",0.999
same,normalized growth,"locus YOR083W, strain WHI5, stronger effect = lower value",0.97
same,normalized growth,"locus YOR106W, strain vam3, stronger effect = lower value",0.836 (active)
same,normalized growth,"locus YOR231W, strain MKK1, stronger effect = lower value",1.01
same,normalized growth,"locus YOR265W, strain rbl2, stronger effect = lower value",0.99
same,normalized growth,"locus YOR270C, strain vph1, stronger effect = lower value",0.942
same,normalized growth,"locus YOR290C, strain snf2, stronger effect = lower value",0.966
same,normalized growth,"locus YPL051W, strain arl3, stronger effect = lower value",0.907 (active)
same,normalized growth,"locus YPL055C, strain LGE1, stronger effect = lower value",0.961
same,normalized growth,"locus YPL078C, strain atp4, stronger effect = lower value",0.982
same,normalized growth,"locus YPL106C, strain sse1, stronger effect = lower value",0.915
same,normalized growth,"locus YPL240C, strain hsp82, stronger effect = lower value",0.973
same,normalized growth,"locus YPL256C, strain CLN2, stronger effect = lower value",1.06
